The supplement of paper PMC12819154, “High-throughput peptide-centric local stability assay extends protein–ligand identification to membrane proteins, tissues and bacteria” (Nature Structural & Molecular Biology, 2025)

The targets below were run with Nc1ncnc2c1ncn2[C@@H]1O[C@H](COP(=O)(O)OP(=O)(O)OP(=O)(O)O)[C@@H](O)[C@H]1O [adenosine 5'-triphosphate] (assay: log2 fold change of tryptic peptide abundance, ligand vs vehicle (limited proteolysis) (log2 ratio); higher = more trypsin-susceptible (destabilized)). Details: ligand concentration: 5 mM; sample: E. coli desalted lysate; replicate design: treated before aliquoting.
Protocol: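 HT-PELSA: desalted E. coli K-12 BW25113 lysate (with 12 mM MgCl2) incubated with 5 mM ATP (pH 7) or water for 30 min at 25 C, then a 4 min trypsin pulse at 22 C. Peptides were quantified by DIA-MS (4 replicates). Value is the peptide log2 fold change (treated/control); negative = stabilized. Scale: negative = ligand-stabilized region.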
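Also: lysate desalted by size exclusion to strip endogenous ATP, peptide intensities built from DIA-NN precursor signals, and peptides missing any value discarded before comparison.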

Target	log2 fold change
UniProt P39364 (peptide sequence: IIGQLMSDIR, peptide start residue: 82)	-0.915
UniProt P0A8Y3 (peptide sequence: VVVLSNTNR, peptide start residue: 103)	0.564
UniProt P0A9K7 (peptide sequence: HVGGDELDKLLAGK, peptide start residue: 224)	-0.493
UniProt P23839 (peptide sequence: YLETYFRLPEQFR, peptide start residue: 31)	0.91
UniProt P77552 (peptide sequence: AENTVVTGAGWLK, peptide start residue: 41)	0.332
UniProt P0A9M8 (peptide sequence: LSVFKPIAQPRTGGDAPDQTTTIVR, peptide start residue: 34)	2.79
UniProt P07023 (peptide sequence: KVEHWFGDYAQR, peptide start residue: 345)	0.528
UniProt P0ACX3 (peptide sequence: NLGVEEVVAK, peptide start residue: 75)	0.583
UniProt P61517 (peptide sequence: DLDVTATNR, peptide start residue: 190)	0.547
UniProt P39187 (peptide sequence: VLQHIAGR, peptide start residue: 63)	0.842
UniProt P31665 (peptide sequence: QEVSQEFAQR, peptide start residue: 262)	-0.678
